Measured values reported in PubChem BioAssay AID1159580 (chemical genetic matrix, 2015).
Where “and” joins values, the source holds several entries; their conditions need not be identical. Equal values may be shown once. The whole screen tested about 5,500 compounds, of which about 2,000 (36%) were called active. Roughly 18% stayed inconclusive and do not appear here. Cut-off read from the data, not from the text of the source: active = normalized growth mostly below about 0.91 (no sharp cut-off); inconclusive = no clear call, values can overlap the other calls; inactive = mostly above about 0.92. This is one part of the list.

Assay: chemical genetic growth profiling, strain panel (AID 1159580);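 note: tested at 20 µM; growth read once vehicle control cultures reached saturation at 30 °C; 1 = growth at the plate median or of vehicle wells; lower values mean less growth of the strain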
Conditions: S. cerevisiae deletion strains, growth OD

Measured: normalized growth

C[C@]12CCC3c4ccc(O)cc4CCC3C1C[C@@H](O)[C@@H]2O (some centres undefined)
inactive: locus YAL013W, strain DEP1, stronger effect = lower value 0.994 | locus YAL021C, strain ccr4, stronger effect = lower value 1.01 | locus YAL026C, strain drs2, stronger effect = lower value 1 | locus YAL030W, strain snc1, stronger effect = lower value 1.02 | locus YBL061C, strain skt5, stronger effect = lower value 1.02 | locus YBR009C, strain hhf1, stronger effect = lower value 1.02 | locus YBR021W, strain FUR4, stronger effect = lower value 1.01 | locus YBR023C, strain chs3, stronger effect = lower value 1.03 | locus YBR171W, strain sec66, stronger effect = lower value 1.02 | locus YBR229C, strain ROT2, stronger effect = lower value 0.962 | locus YBR231C, strain swc5, stronger effect = lower value 0.988 | locus YBR279W, strain paf1, stronger effect = lower value 1.04 | locus YCL011C, strain gbp2, stronger effect = lower value 1.05 | locus YCL016C, strain dcc1, stronger effect = lower value 1.05 | locus YCL029C, strain bik1, stronger effect = lower value 0.984 | locus YCL061C, strain MRC1, stronger effect = lower value 1.03 | locus YCL069W, strain vba3, stronger effect = lower value 1.01 | locus YCR088W, strain abp1, stronger effect = lower value 1.01 | locus YDL005C, strain med2, stronger effect = lower value 1.02 | locus YDL035C, strain GPR1, stronger effect = lower value 0.969 | locus YDL040C, strain nat1, stronger effect = lower value 1.01 | locus YDL074C, strain BRE1, stronger effect = lower value 0.951 | locus YDL101C, strain DUN1, stronger effect = lower value 0.997 | locus YDL185W, strain tfp1, stronger effect = lower value 0.974 | locus YDL192W, strain arf1, stronger effect = lower value 0.985 | locus YDR001C, strain nth1, stronger effect = lower value 1.01 | locus YDR069C, strain doa4, stronger effect = lower value 1 | locus YDR101C, strain arx1, stronger effect = lower value 0.945 | locus YDR137W, strain rgp1, stronger effect = lower value 1.06 | locus YDR150W, strain NUM1, stronger effect = lower value 0.989 | locus YDR159W, strain sac3, stronger effect = lower value 0.979 | locus YDR162C, strain NBP2, stronger effect = lower value 0.968 | locus YDR195W, strain ref2 0.999 | locus YDR297W, strain sur2, stronger effect = lower value 1.03 | locus YDR318W, strain mcm21, stronger effect = lower value 1 | locus YDR334W, strain swr1, stronger effect = lower value 1.02 | locus YDR335W, strain msn5, stronger effect = lower value 1.02 | locus YDR388W, stronger effect = lower value 0.982 | locus YDR392W, strain spt3, stronger effect = lower value 1.01 | locus YDR502C, strain sam2, stronger effect = lower value 0.993 | locus YEL003W, strain gim4, stronger effect = lower value 0.994 | locus YEL037C, strain rad23, stronger effect = lower value 1.01 | locus YEL061C, strain CIN8 (second series), stronger effect = lower value 1.01 | locus YEL061C, strain CIN8, stronger effect = lower value 0.997 | locus YER015W, strain faa2, stronger effect = lower value 1.02 | locus YER016W, strain bim1, stronger effect = lower value 1 | locus YER110C, stronger effect = lower value 0.983 | locus YER111C, strain swi4, stronger effect = lower value 1.03 | locus YER155C, strain BEM2 (second series), stronger effect = lower value 1.02 | locus YER155C, strain BEM2, stronger effect = lower value 0.993 | locus YER167W, strain BCK2, stronger effect = lower value 1 | locus YFR010W, strain ubp6, stronger effect = lower value 1.01 | locus YGL078C, strain dbp3, stronger effect = lower value 0.995 | locus YGL086W, strain mad1, stronger effect = lower value 0.971 | locus YGL167C, strain pmr1, stronger effect = lower value 1.03 | locus YGL173C, strain kem1, stronger effect = lower value 1.01 | locus YGL227W, strain vid30, stronger effect = lower value 1.02 | locus YGL240W, strain doc1, stronger effect = lower value 1.03 | locus YGL248W, strain PDE1, stronger effect = lower value 0.988 | locus YGL253W, strain hxk2, stronger effect = lower value 1 | locus YGR135W, strain pre9, stronger effect = lower value 1.07 | locus YGR252W, strain gcn5, stronger effect = lower value 1.07 | locus YHR013C, strain ard1, stronger effect = lower value 1.05 | locus YHR027C, strain rpn1, stronger effect = lower value 1.02 | locus YHR030C, strain SLT2, stronger effect = lower value 0.993 and 1.01 | locus YHR079C, strain IRE1 (second series), stronger effect = lower value 0.987 | locus YHR079C, strain IRE1, stronger effect = lower value 0.992 | locus YHR094C, strain hxt1, stronger effect = lower value 0.984 | locus YHR129C, strain ARP1, stronger effect = lower value 0.994 | locus YHR142W, strain chs7, stronger effect = lower value 1.02 | locus YHR200W, strain rpn10, stronger effect = lower value 1 | locus YIL066C, strain RNR3, stronger effect = lower value 0.977 | locus YIL073C, strain SPO22, stronger effect = lower value 0.991 | locus YIL125W, strain kgd1, stronger effect = lower value 0.985 | locus YIR030C, strain dcg1, stronger effect = lower value 0.994 | locus YJL092W, strain hpr5, stronger effect = lower value 1.02 | locus YJL095W, strain BCK1 (second series), stronger effect = lower value 1.02 | locus YJL095W, strain BCK1, stronger effect = lower value 1 and 0.994 | locus YJL115W, strain asf1, stronger effect = lower value 1.02 | locus YJL129C, strain trk1, stronger effect = lower value 1.03 | locus YJL134W, strain LCB3, stronger effect = lower value 0.989 | locus YJL154C, strain vps35, stronger effect = lower value 1.01 | locus YJL164C, strain tpk1, stronger effect = lower value 1.01 | locus YJL166W, strain qcr8, stronger effect = lower value 1.05 | locus YJL168C, strain set2, stronger effect = lower value 1.01 | locus YJL187C, strain SWE1 (second series), stronger effect = lower value 0.996 | locus YJL187C, strain SWE1, stronger effect = lower value 1.04 | locus YJR043C, strain POL32, stronger effect = lower value 0.976 | locus YJR066W, strain TOR1, stronger effect = lower value 0.97 | locus YJR075W, strain HOC1, stronger effect = lower value 0.992 | locus YKL009W, strain mrt4, stronger effect = lower value 0.973 | locus YKL068W, stronger effect = lower value 0.986 | locus YKL085W, strain MDH1 (second series), stronger effect = lower value 1.01 | locus YKL085W, strain MDH1, stronger effect = lower value 1.01 | locus YKL160W, strain elf1, stronger effect = lower value 1.05 | locus YKR001C, strain vps1, stronger effect = lower value 0.972 | locus YKR026C, strain gcn3, stronger effect = lower value 1.02 | locus YKR091W, strain srl3, stronger effect = lower value 1.02 | locus YLL001W, strain dnm1, stronger effect = lower value 1.05 | locus YLL026W, stronger effect = lower value 1.02 | locus YLL041C, strain sdh2, stronger effect = lower value 1.01 | locus YLR027C, strain aat2, stronger effect = lower value 1.01 | locus YLR039C, strain RIC1, stronger effect = lower value 1.03 | locus YLR058C, strain SHM2, stronger effect = lower value 0.977 | locus YLR102C, strain apc9, stronger effect = lower value 0.996 | locus YLR113W, strain HOG1, stronger effect = lower value 0.97 | locus YLR221C, strain rsa3, stronger effect = lower value 1.05 | locus YLR258W, strain gsy2, stronger effect = lower value 1.01 | locus YLR262C, strain YPT6 (second series), stronger effect = lower value 1.04 | locus YLR262C, strain YPT6, stronger effect = lower value 0.925 | locus YLR268W, strain sec22, stronger effect = lower value 0.987 | locus YLR320W, strain mms22, stronger effect = lower value 1.07 | locus YLR330W, strain CHS5, stronger effect = lower value 0.984 | locus YLR342W, strain FKS1 (second series), stronger effect = lower value 0.999 | locus YLR342W, strain FKS1, stronger effect = lower value 1.02 | locus YLR357W, strain rsc2, stronger effect = lower value 1.03 | locus YLR370C, strain arc18, stronger effect = lower value 1.02 | locus YLR371W, strain rom2, stronger effect = lower value 1.01 | locus YLR384C, strain iki3, stronger effect = lower value 1.02 | locus YLR418C, strain cdc73, stronger effect = lower value 1.02 | locus YML016C, strain PPZ1, stronger effect = lower value 0.989 | locus YML032C, strain rad52, stronger effect = lower value 0.967 | locus YML120C, strain ndi1, stronger effect = lower value 1.04 | locus YML124C, strain tub3, stronger effect = lower value 0.996 | locus YMR058W, strain fet3, stronger effect = lower value 1.01 | locus YMR078C, strain ctf18, stronger effect = lower value 0.991 | locus YMR125W, strain sto1, stronger effect = lower value 1.02 | locus YMR129W, stronger effect = lower value 1 | locus YMR205C, strain PFK2, stronger effect = lower value 1.04 | locus YMR223W, strain ubp8, stronger effect = lower value 1.02 | locus YMR231W, strain pep5, stronger effect = lower value 1.02 | locus YMR307W, strain GAS1, stronger effect = lower value 0.954 | locus YNL067W, strain RPL9B, stronger effect = lower value 0.994 | locus YNL071W, strain lat1, stronger effect = lower value 1.02 | locus YNL153C, strain GIM3, stronger effect = lower value 0.976 | locus YNL183C, strain NPR1, stronger effect = lower value 0.962 | locus YNL209W, strain ssb2, stronger effect = lower value 1.03 | locus YNL233W, strain BNI4, stronger effect = lower value 0.987 | locus YNL248C, strain rpa49, stronger effect = lower value 1.05 | locus YNL250W, strain rad50, stronger effect = lower value 0.987 | locus YNL271C, strain bni1, stronger effect = lower value 0.991 | locus YNL298W, strain CLA4, stronger effect = lower value 0.99 | locus YNL307C, strain MCK1, stronger effect = lower value 0.999 | locus YNL322C, strain KRE1 (second series), stronger effect = lower value 1.05 | locus YNR049C, strain mso1, stronger effect = lower value 1.02 | locus YNR052C, strain pop2, stronger effect = lower value 0.982 | locus YOL012C, strain htz1 1.25 | locus YOL147C, strain pex11, stronger effect = lower value 0.993 | locus YOR001W, strain rrp6, stronger effect = lower value 0.998 | locus YOR061W, strain CKA2, stronger effect = lower value 0.973 | locus YOR069W, strain VPS5, stronger effect = lower value 0.997 | locus YOR070C, strain gyp1, stronger effect = lower value 1.02 | locus YOR080W, strain dia2, stronger effect = lower value 1.02 | locus YOR083W, strain WHI5, stronger effect = lower value 1.06 | locus YOR106W, strain vam3, stronger effect = lower value 1.03 | locus YOR136W, strain idh2, stronger effect = lower value 0.987 | locus YOR144C, strain elg1, stronger effect = lower value 0.993 | locus YOR184W, strain ser1, stronger effect = lower value 1 | locus YOR231W, strain MKK1, stronger effect = lower value 0.972 | locus YOR265W, strain rbl2, stronger effect = lower value 1.02 | locus YOR270C, strain vph1, stronger effect = lower value 1.04 | locus YOR290C, strain snf2, stronger effect = lower value 0.975 | locus YOR316C, strain cot1, stronger effect = lower value 0.985 | locus YPL051W, strain arl3, stronger effect = lower value 1.02 | locus YPL078C, strain atp4, stronger effect = lower value 1.05 | locus YPL106C, strain sse1, stronger effect = lower value 1.06 | locus YPL240C, strain hsp82, stronger effect = lower value 1.03 | locus YPL241C, strain CIN2, stronger effect = lower value 0.989 | locus YPL256C, strain CLN2, stronger effect = lower value 1 | locus YPR119W, strain clb2, stronger effect = lower value 0.989 | locus YPR141C, strain kar3, stronger effect = lower value 0.989 | locus YPR163C, strain tif3, stronger effect = lower value 0.996 | locus YPR167C, strain met16, stronger effect = lower value 0.999 | strain wtn01, stronger effect = lower value 1.01
